Assay [1] addresses T1, Serine/threonine-protein kinase Nek9 (Homo sapiens) (UniProt Q8TD19).
T1 sequence (whole entry): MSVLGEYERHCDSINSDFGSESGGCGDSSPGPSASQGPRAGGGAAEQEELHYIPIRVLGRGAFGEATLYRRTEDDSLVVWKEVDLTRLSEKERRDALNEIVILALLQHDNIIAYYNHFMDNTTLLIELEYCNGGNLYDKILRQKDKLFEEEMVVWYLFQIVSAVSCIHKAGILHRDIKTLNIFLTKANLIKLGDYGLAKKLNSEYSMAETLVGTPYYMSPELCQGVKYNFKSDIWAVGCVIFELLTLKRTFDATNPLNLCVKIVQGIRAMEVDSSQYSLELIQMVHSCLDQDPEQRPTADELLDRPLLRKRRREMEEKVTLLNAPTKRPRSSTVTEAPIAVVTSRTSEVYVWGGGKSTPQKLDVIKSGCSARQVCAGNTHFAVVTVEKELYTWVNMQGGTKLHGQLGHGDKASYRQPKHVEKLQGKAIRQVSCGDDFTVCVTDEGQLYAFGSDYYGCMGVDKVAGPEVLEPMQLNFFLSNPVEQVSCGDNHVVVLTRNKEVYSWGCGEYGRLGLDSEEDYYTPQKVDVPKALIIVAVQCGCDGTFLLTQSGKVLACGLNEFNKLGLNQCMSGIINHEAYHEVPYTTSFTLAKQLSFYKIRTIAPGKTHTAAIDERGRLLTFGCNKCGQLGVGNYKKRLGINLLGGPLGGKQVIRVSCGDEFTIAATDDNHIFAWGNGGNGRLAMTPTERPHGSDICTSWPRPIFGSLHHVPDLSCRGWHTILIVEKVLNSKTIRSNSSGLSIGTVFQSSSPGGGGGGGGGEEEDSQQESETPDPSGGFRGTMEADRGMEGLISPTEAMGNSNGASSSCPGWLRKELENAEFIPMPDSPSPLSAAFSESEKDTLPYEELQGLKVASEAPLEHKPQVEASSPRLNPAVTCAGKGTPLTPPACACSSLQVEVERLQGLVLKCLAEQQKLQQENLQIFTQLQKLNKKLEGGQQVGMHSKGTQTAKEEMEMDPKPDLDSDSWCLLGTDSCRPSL
Conditions: at 1 µM.

The target of assay [2] is Serine/threonine-protein kinase PLK1 (Homo sapiens) (UniProt P53350). The conditions noted are these: at 0.1 µM.
For assay [3] the target is unchanged. The conditions noted are these: at 1 µM.
Assay [4] deals with T2, Dual specificity protein kinase TTK (Homo sapiens) (UniProt P33981).
T2 sequence (whole entry): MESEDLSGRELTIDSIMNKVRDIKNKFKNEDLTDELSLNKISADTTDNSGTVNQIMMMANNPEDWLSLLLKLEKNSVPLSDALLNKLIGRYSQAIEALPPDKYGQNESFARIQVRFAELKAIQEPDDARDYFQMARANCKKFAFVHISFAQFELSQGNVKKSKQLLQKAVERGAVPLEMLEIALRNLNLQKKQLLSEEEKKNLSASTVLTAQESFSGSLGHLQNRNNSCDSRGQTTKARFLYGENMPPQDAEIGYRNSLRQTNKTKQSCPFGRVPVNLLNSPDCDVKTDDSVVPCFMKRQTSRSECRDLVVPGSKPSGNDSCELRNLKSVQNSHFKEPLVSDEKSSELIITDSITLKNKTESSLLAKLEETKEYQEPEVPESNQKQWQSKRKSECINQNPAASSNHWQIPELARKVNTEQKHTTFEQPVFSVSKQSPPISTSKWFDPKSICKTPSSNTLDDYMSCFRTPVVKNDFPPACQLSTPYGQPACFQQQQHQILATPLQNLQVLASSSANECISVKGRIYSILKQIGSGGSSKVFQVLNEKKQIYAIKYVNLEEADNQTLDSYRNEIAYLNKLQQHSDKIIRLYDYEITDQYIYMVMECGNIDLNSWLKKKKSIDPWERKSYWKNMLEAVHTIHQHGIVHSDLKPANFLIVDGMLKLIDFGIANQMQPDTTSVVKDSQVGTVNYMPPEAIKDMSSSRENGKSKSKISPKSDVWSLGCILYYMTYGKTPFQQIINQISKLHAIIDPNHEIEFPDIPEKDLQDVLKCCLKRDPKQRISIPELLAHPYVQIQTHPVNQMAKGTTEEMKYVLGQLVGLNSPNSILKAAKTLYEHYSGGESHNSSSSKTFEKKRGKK
Conditions: at 0.1 µM.

Assay [5] concerns T3, Receptor-type tyrosine-protein kinase FLT3 (Homo sapiens), P36888 [D835Y].
T3 sequence (whole entry): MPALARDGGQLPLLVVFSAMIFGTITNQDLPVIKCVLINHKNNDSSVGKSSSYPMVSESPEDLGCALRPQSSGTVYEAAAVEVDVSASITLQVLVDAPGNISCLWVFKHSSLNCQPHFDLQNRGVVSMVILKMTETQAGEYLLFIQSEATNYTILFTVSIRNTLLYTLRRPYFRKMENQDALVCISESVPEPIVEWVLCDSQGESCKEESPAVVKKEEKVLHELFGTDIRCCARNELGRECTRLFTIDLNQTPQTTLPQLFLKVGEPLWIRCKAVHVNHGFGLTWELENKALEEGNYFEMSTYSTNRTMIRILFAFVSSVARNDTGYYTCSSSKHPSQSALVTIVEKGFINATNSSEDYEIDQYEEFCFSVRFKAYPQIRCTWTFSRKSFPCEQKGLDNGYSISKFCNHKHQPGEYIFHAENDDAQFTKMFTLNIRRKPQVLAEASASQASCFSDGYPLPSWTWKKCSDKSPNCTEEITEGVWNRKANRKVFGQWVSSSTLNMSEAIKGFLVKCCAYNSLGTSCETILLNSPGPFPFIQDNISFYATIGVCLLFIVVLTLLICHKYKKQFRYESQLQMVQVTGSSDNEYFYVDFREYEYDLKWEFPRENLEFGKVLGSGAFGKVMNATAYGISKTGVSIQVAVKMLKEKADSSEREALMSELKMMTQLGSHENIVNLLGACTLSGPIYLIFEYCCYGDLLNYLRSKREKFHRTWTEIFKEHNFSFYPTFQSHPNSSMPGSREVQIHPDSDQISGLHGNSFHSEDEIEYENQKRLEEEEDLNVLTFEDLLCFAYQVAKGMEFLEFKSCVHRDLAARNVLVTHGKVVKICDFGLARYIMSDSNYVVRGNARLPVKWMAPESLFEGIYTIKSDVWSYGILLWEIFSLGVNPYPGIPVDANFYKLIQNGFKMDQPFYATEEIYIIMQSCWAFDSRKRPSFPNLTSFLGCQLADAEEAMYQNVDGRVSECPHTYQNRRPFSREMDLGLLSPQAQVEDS
Conditions: at 1 µM.

The target in assay [6] is Vascular endothelial growth factor receptor 3 (Homo sapiens) (UniProt P35916). Conditions: at 0.1 µM.
The target is the same in assay [7]. Conditions: at 1 µM.
For assay [8], the target named is Macrophage colony-stimulating factor 1 receptor (Homo sapiens) (UniProt P07333). Conditions: at 0.1 µM.
For assay [9] the target is unchanged. The conditions noted are these: at 1 µM.
The target in assay [10] is Tyrosine-protein kinase Fyn (Homo sapiens) (UniProt P06241). Conditions: at 0.1 µM.
The target is the same in assay [11]. Conditions: at 1 µM.
Assay [12] has as its target Tyrosine-protein kinase HCK (Homo sapiens) (UniProt P08631). Conditions: at 0.1 µM.
Assay [13] has the same target. Conditions: at 1 µM.
Assay [14] addresses Insulin-like growth factor 1 receptor (Homo sapiens) (UniProt P08069). The conditions noted are these: at 0.1 µM.
For assay [15] the target is unchanged. Conditions: at 1 µM.
For assay [16], the target named is Insulin receptor (Homo sapiens) (UniProt P06213). Conditions: at 0.1 µM.
Assay [17] shares this target. Conditions: at 1 µM.
The target of assay [18] is Insulin receptor-related protein (Homo sapiens) (UniProt P14616). The conditions noted are these: at 0.1 µM.
For assay [19] the target is unchanged. The conditions noted are these: at 1 µM.
The target of assay [20] is T4, Tyrosine-protein kinase ITK/TSK (Homo sapiens) (UniProt Q08881).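 Further: mean percent inhibition of ITK from the GSK PKIS screen.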
T4 sequence (whole entry): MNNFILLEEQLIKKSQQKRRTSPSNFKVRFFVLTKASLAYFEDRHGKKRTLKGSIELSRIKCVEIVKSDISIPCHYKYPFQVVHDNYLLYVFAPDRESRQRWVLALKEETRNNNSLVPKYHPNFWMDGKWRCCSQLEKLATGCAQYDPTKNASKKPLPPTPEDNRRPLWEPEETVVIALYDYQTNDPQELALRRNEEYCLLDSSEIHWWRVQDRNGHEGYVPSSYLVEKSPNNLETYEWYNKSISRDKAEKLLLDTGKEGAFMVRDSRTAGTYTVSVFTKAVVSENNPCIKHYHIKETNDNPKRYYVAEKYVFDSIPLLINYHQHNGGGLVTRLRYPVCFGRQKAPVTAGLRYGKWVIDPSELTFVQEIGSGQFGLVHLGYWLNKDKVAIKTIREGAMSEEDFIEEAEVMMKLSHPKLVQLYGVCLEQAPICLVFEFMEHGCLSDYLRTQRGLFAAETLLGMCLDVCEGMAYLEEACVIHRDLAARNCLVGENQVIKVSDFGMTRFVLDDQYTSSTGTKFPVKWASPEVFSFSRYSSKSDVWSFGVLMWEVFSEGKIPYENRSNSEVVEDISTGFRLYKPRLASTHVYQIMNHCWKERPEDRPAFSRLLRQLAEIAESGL
Conditions: at 0.1 µM.

What is called inhibition is the change of the read-out against control, counted positive when it falls.

Vascular endothelial growth factor receptor 3 (Homo sapiens), sequence (P35916 whole entry): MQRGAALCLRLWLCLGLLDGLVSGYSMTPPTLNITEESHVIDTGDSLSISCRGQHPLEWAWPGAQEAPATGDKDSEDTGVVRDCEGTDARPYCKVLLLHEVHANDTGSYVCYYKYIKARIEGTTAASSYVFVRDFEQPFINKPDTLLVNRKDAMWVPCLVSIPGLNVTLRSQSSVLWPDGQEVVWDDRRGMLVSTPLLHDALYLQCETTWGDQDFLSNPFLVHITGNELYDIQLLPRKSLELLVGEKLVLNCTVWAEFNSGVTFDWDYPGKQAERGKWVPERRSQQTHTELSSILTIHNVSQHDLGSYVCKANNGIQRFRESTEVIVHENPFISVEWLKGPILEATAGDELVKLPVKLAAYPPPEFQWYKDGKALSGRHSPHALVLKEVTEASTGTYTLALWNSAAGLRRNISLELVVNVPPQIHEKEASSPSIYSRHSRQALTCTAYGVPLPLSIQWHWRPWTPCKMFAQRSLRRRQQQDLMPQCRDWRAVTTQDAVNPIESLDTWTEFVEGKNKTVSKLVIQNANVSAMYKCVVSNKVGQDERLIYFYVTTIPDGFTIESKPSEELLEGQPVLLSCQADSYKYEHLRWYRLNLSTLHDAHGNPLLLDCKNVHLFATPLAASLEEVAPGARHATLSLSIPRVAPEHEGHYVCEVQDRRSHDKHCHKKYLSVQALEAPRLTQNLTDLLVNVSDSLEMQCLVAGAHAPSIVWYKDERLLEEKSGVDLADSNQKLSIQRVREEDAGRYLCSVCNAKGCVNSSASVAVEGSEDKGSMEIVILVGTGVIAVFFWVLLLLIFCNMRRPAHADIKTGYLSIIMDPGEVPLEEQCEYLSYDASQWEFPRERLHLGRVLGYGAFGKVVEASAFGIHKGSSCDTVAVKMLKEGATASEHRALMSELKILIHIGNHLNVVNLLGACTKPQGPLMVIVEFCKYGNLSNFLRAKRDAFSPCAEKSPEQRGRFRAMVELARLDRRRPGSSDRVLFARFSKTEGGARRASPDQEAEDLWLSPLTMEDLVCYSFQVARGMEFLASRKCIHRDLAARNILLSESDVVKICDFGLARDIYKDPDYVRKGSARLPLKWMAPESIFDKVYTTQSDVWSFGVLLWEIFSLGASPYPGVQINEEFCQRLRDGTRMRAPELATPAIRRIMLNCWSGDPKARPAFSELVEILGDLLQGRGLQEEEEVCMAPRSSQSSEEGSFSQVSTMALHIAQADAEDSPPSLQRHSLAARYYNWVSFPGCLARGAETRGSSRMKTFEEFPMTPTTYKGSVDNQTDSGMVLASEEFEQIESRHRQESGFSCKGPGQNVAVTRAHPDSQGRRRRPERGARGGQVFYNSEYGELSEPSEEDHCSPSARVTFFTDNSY
Macrophage colony-stimulating factor 1 receptor (Homo sapiens), sequence (P07333 whole entry): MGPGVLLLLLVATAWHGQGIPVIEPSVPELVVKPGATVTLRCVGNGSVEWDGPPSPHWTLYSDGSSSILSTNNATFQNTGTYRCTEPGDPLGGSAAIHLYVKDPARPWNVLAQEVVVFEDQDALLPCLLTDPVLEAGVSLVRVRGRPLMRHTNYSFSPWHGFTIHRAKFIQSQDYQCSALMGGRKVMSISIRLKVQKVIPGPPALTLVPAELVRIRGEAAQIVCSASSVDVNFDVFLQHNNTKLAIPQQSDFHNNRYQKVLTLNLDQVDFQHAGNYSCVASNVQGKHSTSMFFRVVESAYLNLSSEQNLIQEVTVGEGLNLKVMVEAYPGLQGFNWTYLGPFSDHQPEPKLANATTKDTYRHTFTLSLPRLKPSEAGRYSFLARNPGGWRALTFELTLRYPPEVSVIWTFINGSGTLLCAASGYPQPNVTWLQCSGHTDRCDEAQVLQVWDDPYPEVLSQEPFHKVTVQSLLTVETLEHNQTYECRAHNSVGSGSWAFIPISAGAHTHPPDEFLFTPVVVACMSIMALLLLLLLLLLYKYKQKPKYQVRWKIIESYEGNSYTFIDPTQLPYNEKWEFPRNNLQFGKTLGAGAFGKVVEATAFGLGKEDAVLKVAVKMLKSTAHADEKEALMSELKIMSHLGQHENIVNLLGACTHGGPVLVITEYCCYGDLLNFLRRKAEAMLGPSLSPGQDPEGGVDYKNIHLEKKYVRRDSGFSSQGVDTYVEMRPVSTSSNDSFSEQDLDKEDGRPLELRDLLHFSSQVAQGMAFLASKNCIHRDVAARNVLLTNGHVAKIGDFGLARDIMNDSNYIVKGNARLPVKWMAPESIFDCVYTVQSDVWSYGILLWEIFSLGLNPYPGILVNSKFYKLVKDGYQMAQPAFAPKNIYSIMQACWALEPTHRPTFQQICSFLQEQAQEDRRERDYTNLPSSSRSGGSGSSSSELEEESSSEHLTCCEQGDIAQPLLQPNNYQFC
Insulin-like growth factor 1 receptor (Homo sapiens), sequence (P08069 31-736 limits assumed): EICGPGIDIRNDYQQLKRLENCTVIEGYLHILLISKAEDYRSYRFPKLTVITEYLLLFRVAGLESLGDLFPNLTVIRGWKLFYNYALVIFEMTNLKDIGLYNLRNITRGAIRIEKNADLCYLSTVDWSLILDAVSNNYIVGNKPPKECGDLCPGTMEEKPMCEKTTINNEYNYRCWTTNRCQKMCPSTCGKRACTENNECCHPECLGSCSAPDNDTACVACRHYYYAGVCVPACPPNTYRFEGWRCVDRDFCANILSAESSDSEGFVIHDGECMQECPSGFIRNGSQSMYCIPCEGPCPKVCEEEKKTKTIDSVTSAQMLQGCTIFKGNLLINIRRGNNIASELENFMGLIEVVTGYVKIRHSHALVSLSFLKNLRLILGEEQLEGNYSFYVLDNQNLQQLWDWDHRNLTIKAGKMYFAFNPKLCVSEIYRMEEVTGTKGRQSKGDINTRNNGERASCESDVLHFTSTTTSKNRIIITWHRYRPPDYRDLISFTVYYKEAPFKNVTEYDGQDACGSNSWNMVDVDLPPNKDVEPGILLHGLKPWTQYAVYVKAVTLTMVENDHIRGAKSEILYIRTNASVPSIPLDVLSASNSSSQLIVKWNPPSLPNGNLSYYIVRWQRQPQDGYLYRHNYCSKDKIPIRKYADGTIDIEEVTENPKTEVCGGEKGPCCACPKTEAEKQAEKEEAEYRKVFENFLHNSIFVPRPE
Insulin-like growth factor 1 receptor (Homo sapiens), sequence (P08069 741-1367 limits assumed): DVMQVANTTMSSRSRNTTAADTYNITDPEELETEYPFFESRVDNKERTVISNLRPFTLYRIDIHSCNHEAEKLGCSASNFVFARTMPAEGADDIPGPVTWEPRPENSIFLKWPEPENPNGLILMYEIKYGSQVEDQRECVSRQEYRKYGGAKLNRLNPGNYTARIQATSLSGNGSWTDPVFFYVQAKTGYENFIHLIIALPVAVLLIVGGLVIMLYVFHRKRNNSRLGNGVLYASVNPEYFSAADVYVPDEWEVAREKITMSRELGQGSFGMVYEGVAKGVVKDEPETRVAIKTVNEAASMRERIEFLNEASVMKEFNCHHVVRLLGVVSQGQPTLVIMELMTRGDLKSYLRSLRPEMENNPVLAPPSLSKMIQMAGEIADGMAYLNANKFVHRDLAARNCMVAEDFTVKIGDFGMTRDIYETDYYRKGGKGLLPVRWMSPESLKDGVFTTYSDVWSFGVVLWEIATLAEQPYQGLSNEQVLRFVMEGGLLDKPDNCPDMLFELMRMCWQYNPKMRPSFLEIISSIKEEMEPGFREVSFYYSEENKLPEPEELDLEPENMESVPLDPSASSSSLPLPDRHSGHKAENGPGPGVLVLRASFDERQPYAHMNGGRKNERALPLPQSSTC
Insulin receptor-related protein (Homo sapiens), sequence (P14616 27-742 limits assumed): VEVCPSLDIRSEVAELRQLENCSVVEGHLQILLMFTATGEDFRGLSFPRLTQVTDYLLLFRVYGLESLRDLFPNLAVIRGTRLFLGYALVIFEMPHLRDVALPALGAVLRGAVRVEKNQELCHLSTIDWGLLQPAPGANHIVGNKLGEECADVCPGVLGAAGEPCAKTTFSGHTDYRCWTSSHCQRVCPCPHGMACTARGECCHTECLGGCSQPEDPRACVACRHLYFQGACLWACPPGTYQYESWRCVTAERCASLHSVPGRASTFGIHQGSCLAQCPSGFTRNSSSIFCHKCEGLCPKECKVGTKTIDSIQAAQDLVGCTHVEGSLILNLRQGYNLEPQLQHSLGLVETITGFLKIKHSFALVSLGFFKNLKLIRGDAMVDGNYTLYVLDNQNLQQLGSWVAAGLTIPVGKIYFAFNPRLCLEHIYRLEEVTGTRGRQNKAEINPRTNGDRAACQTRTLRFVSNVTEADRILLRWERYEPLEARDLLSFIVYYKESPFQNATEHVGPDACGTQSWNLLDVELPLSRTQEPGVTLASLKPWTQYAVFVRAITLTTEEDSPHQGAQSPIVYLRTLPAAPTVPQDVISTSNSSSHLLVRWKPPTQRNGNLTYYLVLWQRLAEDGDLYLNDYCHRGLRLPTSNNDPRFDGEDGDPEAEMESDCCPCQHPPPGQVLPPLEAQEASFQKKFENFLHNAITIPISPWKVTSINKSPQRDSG
Insulin receptor-related protein (Homo sapiens), sequence (P14616 747-1297 limits assumed): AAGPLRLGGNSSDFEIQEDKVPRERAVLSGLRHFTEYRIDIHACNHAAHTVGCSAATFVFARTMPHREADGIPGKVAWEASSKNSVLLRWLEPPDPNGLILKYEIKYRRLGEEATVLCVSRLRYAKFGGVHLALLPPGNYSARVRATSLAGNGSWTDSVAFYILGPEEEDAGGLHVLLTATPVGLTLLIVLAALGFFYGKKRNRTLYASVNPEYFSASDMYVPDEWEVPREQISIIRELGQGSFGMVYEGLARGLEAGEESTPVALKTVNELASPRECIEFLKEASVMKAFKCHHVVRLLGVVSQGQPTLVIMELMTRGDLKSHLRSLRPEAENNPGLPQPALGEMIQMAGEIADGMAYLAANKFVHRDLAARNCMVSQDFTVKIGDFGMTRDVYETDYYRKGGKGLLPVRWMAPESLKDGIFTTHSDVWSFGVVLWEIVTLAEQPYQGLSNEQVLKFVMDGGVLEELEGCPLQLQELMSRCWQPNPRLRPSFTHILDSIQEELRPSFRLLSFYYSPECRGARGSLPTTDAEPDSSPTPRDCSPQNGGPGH

In the case of `COc1ccc2ncnc(Nc3ccc(OCc4ccccc4)cc3)c2c1`, the inhibition in [1] is 4.48%; in assay [2] it was 2.95%; in [3], 0.42%; in [4] it was 2.89%; in [5], 8.02%; in [6], -0.47%. Further, the inhibition in assay [7] was found to be 0.28%; in assay [8], 3.05%; in assay [9], 3.66%; in [10], 2.39%; in assay [11], 10.2%; in assay [12], 2.78%. The inhibition in assay [13] was 8.33%; in [14], 0.69%; in assay [15], 0.08%; in assay [16] it was 0.98%; in assay [17], 3.05%; in assay [18], 1.39%. Moreover, the results for the inhibition in assay [19] and in [20] were 2.07% and 0.5%, respectively.
Regarding `NC(=O)c1sc(-n2cnc3ccccc32)cc1OCc1ccccc1Br`, the inhibition in assay [1] was 23.5%; in [2], 78.3%; in [3] it was 95.3%; in assay [4], 10.6%; in [5], -5.34%; in [6], 2.98%. The inhibition in assay [7] was 4.24%; in assay [8] it was -0.73%; in [9], 7.89%; in assay [10], 3.58%; in assay [11] it was 6.19%; in assay [12], 4.21%. In addition, the inhibition turned out to be 7.03% in [13]; 1.53% in assay [14]; 3.04% in assay [15]; 3.07% in assay [16]; 5.25% in assay [17]; 1.82% in assay [18]. Further, the inhibition was found to be 3.4% in assay [19] and 1.35% in [20].
`NC(=O)c1cccc(Nc2nccc(Nc3cccc(F)c3)n2)c1`: the inhibition in assay [1] turned out to be 11%; in [2], 2.05%; in [3], 6.07%; in [4], 2.31%; in [5], 21.2%; in [6], 1.81%. The inhibition in [7] was 30.6%; in [8], 22.1%; in assay [9], 62.5%; in [10], 7.98%; in assay [11], 43.2%; in [12] it was 3.16%. Further, the inhibition was 30.8% in [13]; 1.8% in [14]; 20.9% in [15]; 4.46% in [16]; 21.1% in assay [17]; -0.57% in assay [18]. For the same compound, the inhibition is 1.15% in assay [19] and -0.24% in assay [20].
For the compound `N#Cc1cccc(Nc2nccc(-c3cnn4ncccc34)n2)c1`, the inhibition in [1] worked out at 15.6%; in assay [2] it was 3.24%; in assay [3], 9.23%; in [4], 11.2%; in assay [5], 53.4%; in [6], 5.06%. In addition, the inhibition worked out at 22.3% in assay [7]; 34.4% in [8]; 79.4% in assay [9]; 6.76% in assay [10]; 39.2% in assay [11]; 7.16% in assay [12]. The inhibition turned out to be 35.9% in assay [13]; 8.04% in [14]; 38.2% in assay [15]; 9.03% in [16]; 40.9% in assay [17]; 3.98% in [18]. Besides, the figures for the inhibition in assay [19] and in assay [20] were 10.8% and 2.91%, respectively.

The values are drawn from ChEMBL document CHEMBL1961873, “Compounds: GSK PKIS; Assays: Nanosyn kinase panel” (2012).
